# This is one part of a sample in which the strongest signals are shown more often than they occur.
# B1: SynCAM (Mus musculus) (protein)
# chain: MASAVLPSGSQCAAAAAVAAAAAPPGLRLRLLLLLLSAAALIPTGDGQNLFTKDVTVIEGEVATISCQVNKSDDSVIQLLNPNRQTIYFRDFRPLKDSRFQLLNFSSSELKVSLTNVSISDEGRYFCQLYTDPPQESYTTITVLVPPRNLMIDIQKDTAVEGEEIEVNCTAMASKPATTIRWFKGNKELKGKSEVEEWSDMYTVTSQLMLKVHKEDDGVPVICQVEHPAVTGNLQTQRYLEVQYKPQVHIQMTYPLQGLTREGDAFELTCEAIGKPQPVMVTWVRVDDEMPQHAVLSGPNLFINNLNKTDNGTYRCEASNIVGKAHSDYMLYVYDPPTTIPPP
# Assays:
# Test in all cases: glycan array binding signal (z-score within array); higher = stronger binding
# Conditions in all cases: glycan notation: IUPAC condensed, linker removed
# [1] = molecular target: Fuc(a1-2)Gal(b1-3)GalNAc(b1-3)Gal
# Outline: (§1)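 The Consortium for Functional Glycomics database supplied 3228 glycan arrays, of which those lacking an available protein sequence were dropped. The binding signal, a within-array Z-score, was averaged across arrays of the same protein sequence and across linkers. Negative scores can be read as non-binding.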
# [2] = molecular target: Fuc(a1-2)Gal(b1-3)GlcNAc(b1-3)GalNAc
# Outline: as §1
# [3] = molecular target: Fuc(a1-2)Gal(b1-4)GlcNAc(b1-3)Gal(b1-4)GlcNAc(b1-2)Man(a1-3)[Fuc(a1-2)Gal(b1-4)GlcNAc(b1-3)Gal(b1-4)GlcNAc(b1-2)Man(a1-6)]Man(b1-4)GlcNAc(b1-4)GlcNAc
# Outline: as §1
# [4] = molecular target: Fuc(a1-2)Gal(b1-4)GlcNAc(b1-3)[Fuc(a1-3)[Gal(b1-4)]GlcNAc(b1-6)]Gal(b1-4)Glc
# Outline: as §1
# [5] = molecular target: Fuc(a1-2)[Gal(a1-3)]Gal(b1-4)Glc
# Outline: as §1
# [6] = molecular target: Fuc(a1-2)[Gal(a1-3)]Gal(b1-4)GlcNAc
# Outline: as §1
# [7] = molecular target: Fuc(a1-2)[GalNAc(a1-3)]Gal(b1-4)GlcNAc(b1-6)GalNAc
# Outline: as §1
# [8] = molecular target: Fuc(a1-2)[GalNAc(b1-3)]Gal
# Outline: as §1
# [9] = molecular target: Fuc(a1-3)[GalNAc(b1-4)]GlcNAc
# Outline: as §1
# [10] = molecular target: Gal(a1-6)Glc
# Outline: as §1
# [11] = molecular target: Gal(b1-2)Gal
# Outline: as §1
# [12] = molecular target: Gal(b1-3)GlcNAc(b1-3)Gal(b1-4)Glc
# Outline: as §1
# [13] = molecular target: Gal(b1-3)GlcNAc(b1-3)Gal(b1-4)GlcNAc(b1-3)Gal(b1-4)GlcNAc(b1-2)[Gal(b1-3)GlcNAc(b1-3)Gal(b1-4)GlcNAc(b1-3)Gal(b1-4)GlcNAc(b1-6)]Man(a1-6)[Gal(b1-3)GlcNAc(b1-3)Gal(b1-4)GlcNAc(b1-3)Gal(b1-4)GlcNAc(b1-2)Man(a1-3)]Man(b1-4)GlcNAc(b1-4)[Fuc(a1-6)]GlcNAc
# Outline: as §1
# [14] = molecular target: Gal(b1-3)GlcNAc(b1-3)Gal(b1-4)[Fuc(a1-3)]GlcNAc
# Outline: as §1
# [15] = molecular target: Gal(b1-3)GlcNAc(b1-3)GalNAc
# Outline: as §1
# [16] = molecular target: Gal(b1-3)[Neu5Ac(a2-6)]GalNAc
# Outline: as §1
# [17] = molecular target: Gal(b1-3)[Neu5Ac(b2-6)]GalNAc
# Outline: as §1
# [18] = molecular target: Gal(b1-4)GlcNAc(b1-2)Man(a1-3)Man(b1-4)GlcNAc(b1-4)GlcNAc
# Outline: as §1
# [19] = molecular target: Gal(b1-4)GlcNAc(b1-2)Man(a1-6)Man(b1-4)GlcNAc(b1-4)GlcNAc
# Outline: as §1
# [20] = molecular target: Gal(b1-4)GlcNAc(b1-2)[Gal(b1-4)GlcNAc(b1-4)]Man(a1-3)[Gal(b1-4)GlcNAc(b1-2)[Gal(b1-4)GlcNAc(b1-6)]Man(a1-6)]Man(b1-4)GlcNAc(b1-4)GlcNAc
# Outline: as §1
# [21] = molecular target: Gal(b1-4)GlcNAc(b1-3)Gal(b1-4)GlcNAc(b1-2)Man(a1-3)[Gal(b1-4)GlcNAc(b1-3)Gal(b1-4)GlcNAc(b1-2)Man(a1-6)]Man(b1-4)GlcNAc(b1-4)GlcNAc
# Outline: as §1
# [22] = molecular target: Gal(b1-4)GlcNAc(b1-3)Gal(b1-4)GlcNAc(b1-2)[Gal(b1-4)GlcNAc(b1-3)Gal(b1-4)GlcNAc(b1-6)]Man(a1-6)[Gal(b1-4)GlcNAc(b1-3)Gal(b1-4)GlcNAc(b1-2)Man(a1-3)]Man(b1-4)GlcNAc(b1-4)GlcNAc
# Outline: as §1
# [23] = molecular target: Gal(b1-4)GlcNAc(b1-3)Gal(b1-4)GlcNAc(b1-3)Gal(b1-4)GlcNAc(b1-2)Man(a1-3)[Gal(b1-4)GlcNAc(b1-3)Gal(b1-4)GlcNAc(b1-3)Gal(b1-4)GlcNAc(b1-2)Man(a1-6)]Man(b1-4)GlcNAc(b1-4)[Fuc(a1-6)]GlcNAc
# Outline: as §1
# [24] = molecular target: Gal(b1-4)GlcNAc(b1-3)Gal(b1-4)GlcNAc(b1-3)[Gal(b1-4)GlcNAc(b1-3)Gal(b1-4)GlcNAc(b1-6)]GalNAc
# Outline: as §1
# [25] = molecular target: Gal(b1-4)GlcNAc(b1-3)[Fuc(a1-3)GlcNAc(b1-6)]Gal(b1-4)Glc
# Outline: as §1
# [26] = molecular target: Gal(b1-4)GlcNAc(b1-6)[Gal(b1-3)]GalNAc
# Outline: as §1
# [27] = molecular target: Gal3S(b1-4)Glc
# Outline: as §1
# [28] = molecular target: Gal3S(b1-4)[Fuc(a1-3)]Glc6S
# Outline: as §1
# [29] = molecular target: Gal3S(b1-4)[Fuc(a1-3)]GlcNAc6S
# Outline: as §1
# [30] = molecular target: Gal3S6S(b1-4)GlcNAc
# Outline: as §1
# [31] = molecular target: Gal3S6S(b1-4)GlcNAc6S
# Outline: as §1
# [32] = molecular target: GalNAc(b1-3)Gal(a1-4)Gal(b1-4)GlcNAc
# Outline: as §1
# [33] = molecular target: GalNAc(b1-4)GlcNAc
# Outline: as §1
# [34] = molecular target: GlcNAc(a1-4)Gal(b1-4)GlcNAc
# Outline: as §1
# [35] = molecular target: GlcNAc(b1-2)[GlcNAc(b1-6)]Man(a1-6)[GlcNAc(b1-4)][GlcNAc(b1-2)Man(a1-3)]Man(b1-4)GlcNAc(b1-4)GlcNAc
# Outline: as §1
# [36] = molecular target: GlcNAc(b1-3)[GlcNAc(b1-4)][GlcNAc(b1-6)]GlcNAc
# Outline: as §1
# [37] = molecular target: GlcNAc(b1-4)GlcNAc
# Outline: as §1
# [38] = molecular target: GlcNAc(b1-4)GlcNAc(b1-4)GlcNAc(b1-4)GlcNAc(b1-4)GlcNAc(b1-4)GlcNAc
# Outline: as §1
# [39] = molecular target: Man(b1-4)GlcNAc
# Outline: as §1
# [40] = molecular target: Neu5Ac(a2-3)Gal(b1-3)GlcNAc(b1-2)Man
# Outline: as §1
# [41] = molecular target: Neu5Ac(a2-3)Gal(b1-3)GlcNAc(b1-4)Gal(b1-4)Glc
# Outline: as §1
# [42] = molecular target: Neu5Ac(a2-3)Gal(b1-3)[Fuc(a1-4)]GlcNAc
# Outline: as §1
# [43] = molecular target: Neu5Ac(a2-3)Gal(b1-3)[Neu5Ac(a2-6)]GlcNAc(b1-3)[Fuc(a1-3)[Gal(b1-4)]GlcNAc(b1-6)]Gal(b1-4)Glc
# Outline: as §1
# [44] = molecular target: Neu5Ac(a2-3)Gal(b1-4)GlcNAc(b1-2)[Neu5Ac(a2-3)Gal(b1-4)GlcNAc(b1-4)]Man(a1-3)[GlcNAc(b1-4)][Neu5Ac(a2-3)Gal(b1-4)GlcNAc(b1-2)[Neu5Ac(a2-3)Gal(b1-4)GlcNAc(b1-6)]Man(a1-6)]Man(b1-4)GlcNAc(b1-4)GlcNAc
# Outline: as §1
# [45] = molecular target: Neu5Ac(a2-3)Gal(b1-4)[Fuc(a1-3)]GlcNAc(b1-2)Man
# Outline: as §1
# [46] = molecular target: Neu5Ac(a2-6)Gal(b1-4)GlcNAc(b1-2)Man(a1-3)[Gal(b1-4)GlcNAc(b1-2)Man(a1-6)]Man(b1-4)GlcNAc(b1-4)GlcNAc
# Outline: as §1
# [47] = molecular target: Neu5Ac(a2-6)Gal(b1-4)GlcNAc(b1-3)Gal(b1-4)GlcNAc(b1-3)Gal(b1-4)GlcNAc(b1-2)Man(a1-3)[Neu5Ac(a2-6)Gal(b1-4)GlcNAc(b1-3)Gal(b1-4)GlcNAc(b1-3)Gal(b1-4)GlcNAc(b1-2)Man(a1-6)]GalNAc
# Outline: as §1
# [48] = molecular target: Neu5Ac(a2-6)Gal(b1-4)GlcNAc(b1-3)Gal(b1-4)GlcNAc(b1-3)GalNAc
# Outline: as §1
# [49] = molecular target: Neu5Ac(b2-6)GalNAc
# Outline: as §1
# [50] = molecular target: Neu5Gc(a2-3)Gal(b1-4)Glc
# Outline: as §1
# [51] = molecular target: Neu5Gc(a2-3)Gal(b1-4)GlcNAc
# Outline: as §1
# [52] = molecular target: Neu5Gc(b2-6)Gal(b1-4)GlcNAc
# Outline: as §1
binder,measurement,setting,value
B1,glycan array binding signal (z-score),[1],0.178
same,glycan array binding signal (z-score),[2],0.316
same,glycan array binding signal (z-score),[3],0.696
same,glycan array binding signal (z-score),[4],-0.893
same,glycan array binding signal (z-score),[5],-0.671
same,glycan array binding signal (z-score),[6],-1.34
same,glycan array binding signal (z-score),[7],-0.149
same,glycan array binding signal (z-score),[8],0.423
same,glycan array binding signal (z-score),[9],2.63
same,glycan array binding signal (z-score),[10],-0.988
same,glycan array binding signal (z-score),[11],0.521
same,glycan array binding signal (z-score),[12],0.308
same,glycan array binding signal (z-score),[13],2.43
same,glycan array binding signal (z-score),[14],-1.13
same,glycan array binding signal (z-score),[15],0.053
same,glycan array binding signal (z-score),[16],-0.488
same,glycan array binding signal (z-score),[17],-0.562
same,glycan array binding signal (z-score),[18],-1.2
same,glycan array binding signal (z-score),[19],-0.469
same,glycan array binding signal (z-score),[20],-0.042
same,glycan array binding signal (z-score),[21],2.96
same,glycan array binding signal (z-score),[22],0.285
same,glycan array binding signal (z-score),[23],1.48
same,glycan array binding signal (z-score),[24],0.945
same,glycan array binding signal (z-score),[25],0.097
same,glycan array binding signal (z-score),[26],-0.072
same,glycan array binding signal (z-score),[27],1.95
same,glycan array binding signal (z-score),[28],3.97
same,glycan array binding signal (z-score),[29],1.22
same,glycan array binding signal (z-score),[30],2.56
same,glycan array binding signal (z-score),[31],2.69
same,glycan array binding signal (z-score),[32],2.45
same,glycan array binding signal (z-score),[33],2.71
same,glycan array binding signal (z-score),[34],-1.14
same,glycan array binding signal (z-score),[35],-0.782
same,glycan array binding signal (z-score),[36],2.58
same,glycan array binding signal (z-score),[37],-1.17
same,glycan array binding signal (z-score),[38],0.16
same,glycan array binding signal (z-score),[39],-0.306
same,glycan array binding signal (z-score),[40],-0.517
same,glycan array binding signal (z-score),[41],-0.756
same,glycan array binding signal (z-score),[42],0.283
same,glycan array binding signal (z-score),[43],-0.498
same,glycan array binding signal (z-score),[44],0.594
same,glycan array binding signal (z-score),[45],3.11
same,glycan array binding signal (z-score),[46],-0.518
same,glycan array binding signal (z-score),[47],2.42
same,glycan array binding signal (z-score),[48],-0.464
same,glycan array binding signal (z-score),[49],-0.413
same,glycan array binding signal (z-score),[50],-0.801
same,glycan array binding signal (z-score),[51],-0.921
same,glycan array binding signal (z-score),[52],0.145

# — the supplement of paper PMC8728848
